PubChem BioAssay (EPA / NIEHS)
Records with an inconclusive call do not appear. Activity calls are given as the source filed them. The calls were made as follows, unless noted: active = hit-call score of the fitted dose curve at least 0.9, where 1 is the maximum; inconclusive = response in the unintended direction; inactive = score below 0.9.

How the values were obtained:
[1] = target: human RAR-related Orphan Receptor gamma (RORg), RORC (gene 6097) (UniProt P51449); assay: ATG_RORg_TRANS: Attagene TRANS-FACTORIAL HepG2 Assay for human RAR-related Orphan Receptor gamma (RORg) (AID 2283011);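 as to AC50: potency for induction of reporter transcripts above DMSO so activators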
Chain of human RAR-related Orphan Receptor gamma (RORg), RORC (gene 6097) (P51449 whole entry, looked up, the tested form may be a part): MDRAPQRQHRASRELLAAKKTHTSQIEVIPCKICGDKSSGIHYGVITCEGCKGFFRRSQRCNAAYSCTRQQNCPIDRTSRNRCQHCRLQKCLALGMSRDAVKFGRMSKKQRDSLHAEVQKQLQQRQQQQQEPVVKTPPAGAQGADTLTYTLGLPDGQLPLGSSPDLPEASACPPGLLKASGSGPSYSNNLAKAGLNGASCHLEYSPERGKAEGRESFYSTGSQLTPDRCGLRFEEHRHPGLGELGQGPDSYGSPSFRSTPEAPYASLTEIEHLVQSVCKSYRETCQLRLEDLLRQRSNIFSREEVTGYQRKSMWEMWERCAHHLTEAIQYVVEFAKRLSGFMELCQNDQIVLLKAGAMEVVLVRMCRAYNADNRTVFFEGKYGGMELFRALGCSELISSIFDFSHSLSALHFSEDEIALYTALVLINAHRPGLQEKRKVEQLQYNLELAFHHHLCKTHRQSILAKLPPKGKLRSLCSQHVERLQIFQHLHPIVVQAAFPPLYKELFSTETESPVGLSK
Summary of the method: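 Transient MRTU transfection of HepG2 (TRANS format, exogenous NR-Gal4 chimera). 24 h dosing. Total RNA → oligo(dT) RT → PCR → 6-FAM labelling → HpaI cut → CE. Gain vs DMSO.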

[2] = target: Retinoic acid receptor RXR-alpha (Homo sapiens) (UniProt P19793); assay: ATG_RXRa_TRANS: Attagene TRANS-FACTORIAL HepG2 Assay for human Retinoid X Receptor alpha (RXRa) (AID 2283012)
Chain of Retinoic acid receptor RXR-alpha (Homo sapiens) (P19793 whole entry, looked up, the tested form may be a part): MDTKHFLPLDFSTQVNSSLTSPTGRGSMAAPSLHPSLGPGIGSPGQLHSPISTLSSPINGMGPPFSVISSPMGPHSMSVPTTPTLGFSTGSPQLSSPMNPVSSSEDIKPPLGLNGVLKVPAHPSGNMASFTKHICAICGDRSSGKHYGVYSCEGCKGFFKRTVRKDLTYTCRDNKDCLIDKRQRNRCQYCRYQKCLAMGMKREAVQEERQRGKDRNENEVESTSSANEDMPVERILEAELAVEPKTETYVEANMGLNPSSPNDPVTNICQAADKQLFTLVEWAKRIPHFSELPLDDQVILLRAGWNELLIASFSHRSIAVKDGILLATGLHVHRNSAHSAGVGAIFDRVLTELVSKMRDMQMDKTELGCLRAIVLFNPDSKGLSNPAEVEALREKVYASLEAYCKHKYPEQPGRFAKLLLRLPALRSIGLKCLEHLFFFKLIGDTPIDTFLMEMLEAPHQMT
Summary of the method: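 Chimeric NR-GAL4 trans-activation in HepG2, 24 h treatment; reporter transcripts quantified by fluorescence on capillary electrophoresis, analysed for upward change from DMSO.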

[3] = target: human Retinoid X Receptor beta (RXRb), RXRB (gene 6257) (UniProt P28702); assay: ATG_RXRb_TRANS: Attagene TRANS-FACTORIAL HepG2 Assay for human Retinoid X Receptor beta (RXRb) (AID 2283013)
Chain of human Retinoid X Receptor beta (RXRb), RXRB (gene 6257) (P28702 whole entry, looked up, the tested form may be a part): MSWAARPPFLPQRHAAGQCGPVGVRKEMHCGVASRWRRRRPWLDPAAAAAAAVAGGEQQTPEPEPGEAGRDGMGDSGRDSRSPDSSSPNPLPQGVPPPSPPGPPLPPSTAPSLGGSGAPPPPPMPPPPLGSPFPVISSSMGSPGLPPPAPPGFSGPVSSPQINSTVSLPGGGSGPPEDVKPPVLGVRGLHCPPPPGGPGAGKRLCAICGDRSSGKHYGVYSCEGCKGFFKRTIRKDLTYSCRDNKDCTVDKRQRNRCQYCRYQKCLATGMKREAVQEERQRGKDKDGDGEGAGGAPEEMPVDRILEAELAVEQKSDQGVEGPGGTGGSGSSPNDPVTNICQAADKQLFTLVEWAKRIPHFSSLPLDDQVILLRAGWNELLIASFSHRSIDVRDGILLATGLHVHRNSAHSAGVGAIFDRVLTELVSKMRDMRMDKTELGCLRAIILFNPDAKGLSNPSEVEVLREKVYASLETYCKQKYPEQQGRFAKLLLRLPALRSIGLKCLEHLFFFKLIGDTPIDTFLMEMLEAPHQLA
Summary of the method: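 After a 24 h incubation with test chemical, transfected HepG2 cells carrying NR-Gal4 fusions and GAL4-UAS reporter transcription units yield RNA whose reporter cDNA is FAM-labelled, HpaI-cut and sized by capillary electrophoresis; increases over DMSO are scored.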

[4] = target: human Vitamin D Receptor (VDR), VDR (gene 7421) (UniProt P11473); assay: ATG_VDR_TRANS: Attagene TRANS-FACTORIAL HepG2 Assay for human Vitamin D Receptor (VDR) (AID 2283022)
Chain of human Vitamin D Receptor (VDR), VDR (gene 7421) (P11473 whole entry, looked up, the tested form may be a part): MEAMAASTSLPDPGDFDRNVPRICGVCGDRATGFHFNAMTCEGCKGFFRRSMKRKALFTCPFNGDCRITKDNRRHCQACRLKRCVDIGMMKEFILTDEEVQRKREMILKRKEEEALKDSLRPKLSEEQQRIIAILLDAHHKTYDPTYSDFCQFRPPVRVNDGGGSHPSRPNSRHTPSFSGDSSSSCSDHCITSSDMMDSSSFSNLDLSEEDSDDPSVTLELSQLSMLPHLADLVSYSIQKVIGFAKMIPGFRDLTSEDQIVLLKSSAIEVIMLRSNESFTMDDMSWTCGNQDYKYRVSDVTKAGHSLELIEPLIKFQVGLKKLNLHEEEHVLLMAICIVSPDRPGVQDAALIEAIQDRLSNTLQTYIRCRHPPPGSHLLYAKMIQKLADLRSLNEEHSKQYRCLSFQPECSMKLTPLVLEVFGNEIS
Summary of the method: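 RT-PCR/capillary electrophoresis read-out of reporter mRNA induction in transiently transfected HepG2; 24 h dosing; chimeric NR-Gal4 (TRANS format); gain-of-signal fit against DMSO baseline.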

[5] = target: human Thyroid Receptor alpha (THRa1), THRA (gene 7067) (UniProt P10827); assay: ATG_THRa1_TRANS: Attagene TRANS-FACTORIAL HepG2 Assay for human Thyroid Receptor alpha (THRa1) (AID 2283014)
Chain of human Thyroid Receptor alpha (THRa1), THRA (gene 7067) (P10827 whole entry, looked up, the tested form may be a part): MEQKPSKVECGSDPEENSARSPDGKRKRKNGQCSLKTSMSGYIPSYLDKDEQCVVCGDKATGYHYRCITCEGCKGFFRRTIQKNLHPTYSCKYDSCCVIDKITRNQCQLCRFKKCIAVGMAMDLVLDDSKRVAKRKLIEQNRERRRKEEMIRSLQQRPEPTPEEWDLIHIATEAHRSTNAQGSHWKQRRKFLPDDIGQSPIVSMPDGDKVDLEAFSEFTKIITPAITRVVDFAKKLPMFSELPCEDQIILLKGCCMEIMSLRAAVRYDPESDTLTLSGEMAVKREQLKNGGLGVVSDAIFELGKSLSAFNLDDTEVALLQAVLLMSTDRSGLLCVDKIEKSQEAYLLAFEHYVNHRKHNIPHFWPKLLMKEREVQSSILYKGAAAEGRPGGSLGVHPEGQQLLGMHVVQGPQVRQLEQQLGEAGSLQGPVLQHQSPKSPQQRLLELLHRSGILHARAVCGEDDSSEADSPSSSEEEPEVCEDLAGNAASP
Summary of the method: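 Transient HepG2 transfection, NR-Gal4 chimera driving GAL4-UAS reporters; 24 h compound exposure; total RNA, oligo(dT) RT, PCR, fluorescent primer extension, capillary electrophoresis. Upward direction vs DMSO control.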

[6] = read-out: E-selectin (Homo sapiens) (UniProt P16581); assay: BSK_3C_Eselectin: BioMAP Diversity Plus: 3C Assay for Eselectin Biomarker Activity (AID 2283015; active = hit-call score of the fitted dose curve at least 0.9, where 1 is the maximum; inactive = score below 0.9;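 as to outcome: cell surface E-selectin protein quantified by ELISA 24 h after dosing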); settings: primary human endothelial cells (HUVEC); actives raise or lower the signal
Summary of the method: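 HUVEC, 3C stimulation; compound exposure 24 h; E-selectin by ELISA; gain- or loss-of-signal fitted bidirectionally vs DMSO baseline.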

[7] = read-out: Interleukin-1 alpha (IL1a), IL1A (gene 3552); assay: BSK_BE3C_IL1a: BioMAP Diversity Plus: BE3C Assay for Interleukin-1 alpha (IL1a) Biomarker Activity (AID 2283016; active = hit-call score of the fitted dose curve at least 0.9, where 1 is the maximum; inactive = score below 0.9); settings: primary human bronchial epithelial cells; actives raise or lower the signal
Summary of the method: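 Measured in human lung primary bronchial epithelial cells: IL-1a by ELISA at 24 h after dosing, with bidirectional fitting against DMSO.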

[8] = read-out: Monocyte Chemoattractant Protein-1 (MCP1), CCL2 (gene 6347); assay: BSK_3C_MCP1: BioMAP Diversity Plus: 3C Assay for Monocyte Chemoattractant Protein-1 (MCP1) Biomarker Activity (AID 2283017; active = hit-call score of the fitted dose curve at least 0.9, where 1 is the maximum; inactive = score below 0.9); settings: primary human endothelial cells (HUVEC); actives raise or lower the signal
Summary of the method: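 HUVEC, 3C system; 24 h chemical exposure; MCP-1 by ELISA; bidirectional curve fit vs DMSO baseline.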

[9] = read-out: Monocyte Chemoattractant Protein-1 (MCP1), CCL2 (gene 6347); assay: BSK_4H_MCP1: BioMAP Diversity Plus: 4H Assay for Monocyte Chemoattractant Protein-1 (MCP1) Biomarker Activity (AID 2283018; active = hit-call score of the fitted dose curve at least 0.9, where 1 is the maximum; inactive = score below 0.9); settings: primary human endothelial cells (HUVEC); actives raise or lower the signal
Summary of the method: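 Primary human umbilical vein endothelium is exposed to chemical for 24 h before MCP-1 is assayed by ELISA. Concentration-response fitted bidirectionally relative to DMSO.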

[10] = read-out: Human Leukocyte Antigen - DR isotype (HLADR), HLA-DRA (gene 3122); assay: BSK_3C_HLADR: BioMAP Diversity Plus: 3C Assay for Human Leukocyte Antigen - DR isotype (HLADR) Biomarker Activity (AID 2283019; active = hit-call score of the fitted dose curve at least 0.9, where 1 is the maximum; inactive = score below 0.9;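 as to outcome: ELISA of cell-surface HLA-DR on HUVEC 24 h after dosing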); settings: primary human endothelial cells (HUVEC); actives raise or lower the signal
Summary of the method: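 HUVEC, 3C stimulation, 24 h post-dose; HLA-DR by ELISA; bidirectional curve fit vs DMSO baseline; gain or loss of signal scored.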

[11] = read-out: Interleukin-8 (IL8), CXCL8 (gene 3576); assay: BSK_3C_IL8: BioMAP Diversity Plus: 3C Assay for Interleukin-8 (IL8) Biomarker Activity (AID 2283020; active = hit-call score of the fitted dose curve at least 0.9, where 1 is the maximum; inactive = score below 0.9); settings: primary human endothelial cells (HUVEC); actives raise or lower the signal
Summary of the method: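 Using DMSO-treated wells as the baseline, bidirectional curve fitting was applied to ELISA-measured IL-8 from human umbilical vein endothelial cultures sampled 24 h after compound addition.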

[12] = read-out: Monokine induced gamma interferon (MIG), CXCL9 (gene 4283); assay: BSK_3C_MIG: BioMAP Diversity Plus: 3C Assay for Monokine induced gamma interferon (MIG) Biomarker Activity (AID 2283021; active = hit-call score of the fitted dose curve at least 0.9, where 1 is the maximum; inactive = score below 0.9); settings: primary human endothelial cells (HUVEC); actives raise or lower the signal
Summary of the method: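 ELISA-measured MIG in dosed HUVEC 3C cultures at 24 h, analysed by bidirectional fitting with DMSO defining baseline activity.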

[13] = BSK_3C_SRB: Viability Assessment in the BioMAP Diversity Plus: 3C Assay (AID 2283023; active = hit-call score of the fitted dose curve at least 0.9, where 1 is the maximum; inactive = score below 0.9;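 also: fitted both ways against DMSO so a hit may be signal rise or drop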); settings: primary human endothelial cells (HUVEC)
Summary of the method: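 HUVEC, 24 h post-dose; 10% TCA fix, 0.1% SRB stain, A560 nm. Bidirectional curve fit vs DMSO negative control.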

[14] = read-out: Matrix Metallopeptidase 1 (MMP1), MMP1 (gene 4312); assay: BSK_BE3C_MMP1: BioMAP Diversity Plus: BE3C Assay for Matrix Metallopeptidase 1 (MMP1) Biomarker Activity (AID 2283024; active = hit-call score of the fitted dose curve at least 0.9, where 1 is the maximum; inactive = score below 0.9); settings: primary human bronchial epithelial cells; actives raise or lower the signal
Summary of the method: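 In this multiplexed primary-cell system, human bronchial epithelium received chemicals for 24 h before an ELISA for MMP1. Values reflect bidirectional fits normalised to the DMSO baseline.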

[15] = BSK_3C_Vis: BioMAP Diversity Plus: 3C Assay for Morphology Visualization (AID 2283025; active = hit-call score of the fitted dose curve at least 0.9, where 1 is the maximum; inactive = score below 0.9;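 also: fitted both ways so gain or loss versus DMSO counts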;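 as to AC50: light microscopy image of cell morphology used as background control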); settings: primary human endothelial cells (HUVEC)
Summary of the method: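 Light-microscopy morphology readout, 24 h exposure, human primary umbilical vein endothelium; analysed relative to DMSO with bidirectional fitting.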

[16] = read-out: Pselectin, SELP (gene 6403); assay: BSK_4H_Pselectin: BioMAP Diversity Plus: 4H Assay for Pselectin Biomarker Activity (AID 2283026; active = hit-call score of the fitted dose curve at least 0.9, where 1 is the maximum; inactive = score below 0.9); settings: primary human endothelial cells (HUVEC); actives raise or lower the signal
Summary of the method: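 Bidirectional fits against DMSO gave the endpoint. Cells: primary human umbilical vein endothelium, chemical-treated for 24 h before ELISA detection of P-selectin.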

[17] = BSK_4H_SRB: Viability Assessment in the BioMAP Diversity Plus: 4H Assay (AID 2283027; active = hit-call score of the fitted dose curve at least 0.9, where 1 is the maximum; inactive = score below 0.9;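 also: cells exposed to compound for 24 h before staining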;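 as to AC50: curves fitted both ways versus DMSO so AC50 may be loss or gain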); settings: primary human endothelial cells (HUVEC)
Summary of the method: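 Cytotoxicity read-out in primary human endothelial cells: after 24 h compound exposure, cells were TCA-fixed (10%), stained with 0.1% SRB and absorbance taken at 560 nm. Values fitted in both directions relative to DMSO.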

[18] = BSK_BE3C_SRB: Viability Assessment in the BioMAP Diversity Plus: BE3C Assay (AID 2283028; active = hit-call score of the fitted dose curve at least 0.9, where 1 is the maximum; inactive = score below 0.9;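 as to AC50: fitted both ways so AC50 may mark signal gain or loss versus DMSO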); settings: primary human bronchial epithelial cells
Summary of the method: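 Primary human bronchial epithelium; chemical dosing, 24 h; 10% TCA fix, 0.1% SRB stain, A560; bidirectional fit vs DMSO baseline.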

[19] = read-out: Thrombomodulin, THBD (gene 7056); assay: BSK_3C_Thrombomodulin: BioMAP Diversity Plus: 3C Assay for Thrombomodulin Biomarker Activity (AID 2283029; active = hit-call score of the fitted dose curve at least 0.9, where 1 is the maximum; inactive = score below 0.9); settings: primary human endothelial cells (HUVEC); actives raise or lower the signal
Summary of the method: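 In a multiplexed primary-cell system, human umbilical vein endothelium received chemical and was assayed 24 h later for thrombomodulin by ELISA. Parallel cultures were SRB-stained (0.1% SRB after 10% TCA fixation, read at 560 nm) to flag cytotoxicity.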

[20] = read-out: Urokinase-type plasminogen activator receptor (uPAR), PLAUR (gene 5329); assay: BSK_4H_uPAR: BioMAP Diversity Plus: 4H Assay for Urokinase-type plasminogen activator receptor (uPAR) Biomarker Activity (AID 2283030; active = hit-call score of the fitted dose curve at least 0.9, where 1 is the maximum; inactive = score below 0.9); settings: primary human endothelial cells (HUVEC); actives raise or lower the signal
Summary of the method: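 HUVEC, 24 h post-dose; uPAR by ELISA; bidirectional fit vs DMSO baseline.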

Chain of E-selectin (Homo sapiens) (P16581 whole entry, looked up): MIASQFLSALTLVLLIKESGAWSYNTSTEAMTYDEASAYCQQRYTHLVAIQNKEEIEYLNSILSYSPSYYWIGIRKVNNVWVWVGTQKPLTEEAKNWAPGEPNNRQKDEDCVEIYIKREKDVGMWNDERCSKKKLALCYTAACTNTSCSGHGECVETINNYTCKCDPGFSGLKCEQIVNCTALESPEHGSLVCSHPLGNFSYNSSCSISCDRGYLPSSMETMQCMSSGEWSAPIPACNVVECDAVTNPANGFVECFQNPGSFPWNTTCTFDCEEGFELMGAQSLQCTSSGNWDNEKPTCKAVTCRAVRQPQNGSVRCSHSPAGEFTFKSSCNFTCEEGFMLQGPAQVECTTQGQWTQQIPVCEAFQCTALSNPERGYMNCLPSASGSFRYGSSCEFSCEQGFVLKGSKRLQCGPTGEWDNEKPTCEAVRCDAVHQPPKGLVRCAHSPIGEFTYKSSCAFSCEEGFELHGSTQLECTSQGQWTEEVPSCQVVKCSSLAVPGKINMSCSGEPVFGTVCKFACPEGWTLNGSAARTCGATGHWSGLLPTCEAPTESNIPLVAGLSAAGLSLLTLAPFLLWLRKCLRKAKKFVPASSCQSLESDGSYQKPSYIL

CCCC(C)C=O (stereo unspecified)
outcome [1]: inactive
outcome [2]: inactive
outcome [3]: inactive
outcome [4]: inactive

O=Cc1ccc(F)cc1
outcome [1]: inactive
outcome [2]: inactive
outcome [3]: inactive
outcome [4]: inactive

CCO[Si](CCCS)(OCC)OCC
outcome [1]: inactive
outcome [2]: inactive

CCN(CC)c1ccc(C(=C2C=CC(=[N+](CC)CC)C=C2)c2ccc(S(=O)(=O)O)cc2S(=O)(=O)[O-])cc1
outcome [1]: inactive
outcome [2]: inactive
AC50 [3]: 100 µM (active)
outcome [4]: inactive

CC1(CO)CN(c2ccccc2)NC1=O (stereo unspecified)
outcome [1]: inactive

O=S(=O)(O)c1ccc(O)c2ncccc12
outcome [1]: inactive
outcome [2]: inactive
outcome [3]: inactive
outcome [5]: inactive
outcome [4]: inactive

Clc1nc(C(Cl)(Cl)Cl)c(Cl)c(Cl)c1Cl
outcome [1]: inactive
outcome [2]: inactive
AC50 [3]: 21.8 µM (active)
outcome [5]: inactive

Sc1nc(S)nc(S)n1
outcome [1]: inactive

O=C[C@H](O)[C@H](O)[C@H](O)CO
outcome [1]: inactive

CC(O)C(C)O (stereo unspecified)
outcome [1]: inactive
outcome [2]: inactive
outcome [4]: inactive

COc1ccc(NC(=O)CC(C)=O)cc1
outcome [1]: inactive
outcome [2]: inactive
outcome [4]: inactive

CCCCC[Si](OCC)(OCC)OCC
outcome [1]: inactive
outcome [3]: inactive

CC(CCO)CCCC(C)(C)O (stereo unspecified)
outcome [1]: inactive
outcome [2]: inactive
outcome [4]: inactive

Cc1cccc(C)c1[N+](=O)[O-]
outcome [1]: inactive
outcome [2]: inactive
outcome [5]: inactive

O=C1CCCCCCCCCCCCCCO1
outcome [1]: inactive
outcome [2]: inactive
AC50 [6]: 20 µM (active)
AC50 [7]: 20 µM (active)
AC50 [8]: 26.5 µM (active)
AC50 [9]: 25.4 µM (active)
AC50 [10]: 20 µM (active)
AC50 [11]: 33.6 µM (active)
outcome [12]: inactive
outcome [4]: inactive
AC50 [13]: 27.1 µM (active)
outcome [14]: inactive
AC50 [15]: 14.4 µM (active)
AC50 [16]: 27.6 µM (active)
AC50 [17]: 27.4 µM (active)
AC50 [18]: 9.72 µM (active)
AC50 [19]: 20 µM (active)
AC50 [20]: 23.7 µM (active)

CC(C#N)(CCC(=O)O)N=NC(C)(C#N)CCC(=O)O (stereo unspecified)
outcome [1]: inactive
outcome [3]: inactive
outcome [5]: inactive

N#Cc1nc(Cl)c(Cl)c(Cl)c1Cl
AC50 [1]: 2.56 µM (active)
outcome [2]: inactive
outcome [4]: inactive

O=Nc1ccc(Nc2ccccc2)cc1
AC50 [1]: 40.4 µM (active)
outcome [2]: inactive
outcome [4]: inactive

CC(C)=CCO
outcome [1]: inactive
outcome [2]: inactive
outcome [5]: inactive
outcome [4]: inactive

CCCCC(CC)COCCC#N (stereo unspecified)
outcome [1]: inactive
outcome [2]: inactive
outcome [6]: inactive
outcome [7]: inactive
AC50 [8]: 20 µM (active)
outcome [9]: inactive
AC50 [10]: 20 µM (active)
outcome [11]: inactive
outcome [12]: inactive
outcome [4]: inactive
outcome [13]: inactive
outcome [14]: inactive
outcome [15]: inactive
outcome [16]: inactive
outcome [17]: inactive
outcome [18]: inactive
outcome [19]: inactive
outcome [20]: inactive

O=P(c1ccccc1)(c1ccccc1)c1ccccc1
outcome [1]: inactive
outcome [2]: inactive
outcome [6]: inactive
outcome [7]: inactive
outcome [8]: inactive
outcome [9]: inactive
outcome [10]: inactive
outcome [11]: inactive
outcome [12]: inactive
outcome [13]: inactive
outcome [14]: inactive
outcome [15]: inactive
outcome [16]: inactive
outcome [17]: inactive
outcome [18]: inactive
outcome [19]: inactive
outcome [20]: inactive
